# Columns and labels:
# Experiment in all cases: DAPPL (digital affinity profiling via proximity ligation, sequencing); 10 mM Tris-HCl pH 7.5, 50 mM NaCl, 1 mM DTT, 4% glycerol, room temperature, 30 min; GST-TFs on glutathione beads, 16-mer random dsDNA library, 0.1% formaldehyde crosslink after washing; high values mean tight binding
# [1] = target: T1, FLI1 (Homo sapiens, UniProt Q01543 1-452); settings: protein: recombinant; tags: N-terminal GST; dsDNA, one strand shown
# T1 sequence: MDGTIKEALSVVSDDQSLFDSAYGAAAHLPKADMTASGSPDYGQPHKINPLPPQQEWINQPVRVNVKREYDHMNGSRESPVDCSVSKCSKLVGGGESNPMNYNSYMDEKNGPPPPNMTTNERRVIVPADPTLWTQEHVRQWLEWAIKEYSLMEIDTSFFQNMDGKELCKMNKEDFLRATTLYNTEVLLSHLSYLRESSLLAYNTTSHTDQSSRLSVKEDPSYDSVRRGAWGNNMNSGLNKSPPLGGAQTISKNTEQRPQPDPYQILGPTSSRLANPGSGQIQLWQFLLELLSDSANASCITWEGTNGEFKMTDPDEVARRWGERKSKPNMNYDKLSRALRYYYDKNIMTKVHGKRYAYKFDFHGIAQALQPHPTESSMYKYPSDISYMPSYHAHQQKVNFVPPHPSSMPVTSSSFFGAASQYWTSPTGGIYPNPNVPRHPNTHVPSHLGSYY
# Summary of the method: (§1)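 Beads coated with glutathione captured GST-fused human transcription factors that had been expressed in yeast, and the factors were then given DNA barcodes and pooled with a tag-only sample. The pools were incubated with 200 nmole of a random double-stranded 16-mer DNA library in Tris/NaCl/DTT/glycerol buffer for 30 min at room temperature, washed, crosslinked with 0.1% formaldehyde and proximity-ligated with BsaI/T4 ligase at 37 °C for 1 h. PCR amplification and Illumina NextSeq500 sequencing came last. Binding signal is each hexamer's read frequency for a factor divided by its frequency for the tag-only sample.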
# [2] = target: T2, ELK1 (Homo sapiens, UniProt P19419 1-428); settings: protein: recombinant; tags: N-terminal GST; dsDNA, one strand shown
# T2 sequence: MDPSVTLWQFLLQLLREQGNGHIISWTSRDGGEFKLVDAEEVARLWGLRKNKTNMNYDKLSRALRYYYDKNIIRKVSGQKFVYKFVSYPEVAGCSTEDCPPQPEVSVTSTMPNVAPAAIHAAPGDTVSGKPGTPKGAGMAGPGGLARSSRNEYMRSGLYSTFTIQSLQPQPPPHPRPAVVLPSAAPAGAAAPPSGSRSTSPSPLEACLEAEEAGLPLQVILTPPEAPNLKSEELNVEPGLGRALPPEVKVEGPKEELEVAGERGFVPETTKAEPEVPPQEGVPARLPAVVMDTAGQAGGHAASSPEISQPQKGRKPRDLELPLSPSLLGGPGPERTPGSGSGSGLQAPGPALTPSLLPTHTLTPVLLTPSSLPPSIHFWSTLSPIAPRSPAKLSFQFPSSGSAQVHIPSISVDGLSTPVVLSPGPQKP
# Summary of the method: as §1
# [3] = target: T3, GABPA (Homo sapiens, UniProt Q06546 1-454); settings: protein: recombinant; tags: N-terminal GST; dsDNA, one strand shown
# T3 sequence: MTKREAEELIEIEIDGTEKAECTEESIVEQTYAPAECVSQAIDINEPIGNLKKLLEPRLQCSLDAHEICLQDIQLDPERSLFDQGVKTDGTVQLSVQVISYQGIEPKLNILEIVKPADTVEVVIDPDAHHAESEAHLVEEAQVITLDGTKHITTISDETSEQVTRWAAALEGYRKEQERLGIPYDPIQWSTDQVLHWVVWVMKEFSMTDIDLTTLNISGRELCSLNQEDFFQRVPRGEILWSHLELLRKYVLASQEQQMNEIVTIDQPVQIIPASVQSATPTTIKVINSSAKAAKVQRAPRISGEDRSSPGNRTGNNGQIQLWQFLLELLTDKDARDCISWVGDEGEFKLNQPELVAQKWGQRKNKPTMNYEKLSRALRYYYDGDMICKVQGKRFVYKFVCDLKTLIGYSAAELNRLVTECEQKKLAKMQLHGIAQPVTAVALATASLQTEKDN
# Summary of the method: as §1
# [4] = target: T4, ERG (Homo sapiens, UniProt P11308 1-479); settings: protein: recombinant; tags: N-terminal GST; dsDNA, one strand shown
# T4 sequence: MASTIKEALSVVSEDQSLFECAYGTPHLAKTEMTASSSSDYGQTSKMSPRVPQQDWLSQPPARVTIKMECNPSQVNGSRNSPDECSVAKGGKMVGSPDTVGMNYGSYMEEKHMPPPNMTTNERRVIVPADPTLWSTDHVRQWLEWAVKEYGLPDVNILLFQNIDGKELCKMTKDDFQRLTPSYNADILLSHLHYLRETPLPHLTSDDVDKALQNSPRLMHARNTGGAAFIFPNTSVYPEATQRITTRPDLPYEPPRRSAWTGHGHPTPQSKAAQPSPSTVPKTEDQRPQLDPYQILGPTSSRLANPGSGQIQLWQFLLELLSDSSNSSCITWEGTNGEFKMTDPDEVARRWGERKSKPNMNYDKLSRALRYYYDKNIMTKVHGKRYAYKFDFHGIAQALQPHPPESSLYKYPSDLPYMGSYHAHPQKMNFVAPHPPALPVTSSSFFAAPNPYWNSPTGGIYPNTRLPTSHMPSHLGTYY
# Summary of the method: as §1
# [5] = target: ELF1 (Homo sapiens, UniProt P32519 1-619); settings: protein: recombinant; tags: N-terminal GST; dsDNA, one strand shown
# Summary of the method: as §1
# [6] = target: T5, EHF (Homo sapiens, UniProt Q9NZC4 1-300); settings: protein: recombinant; tags: N-terminal GST; dsDNA, one strand shown
# T5 sequence: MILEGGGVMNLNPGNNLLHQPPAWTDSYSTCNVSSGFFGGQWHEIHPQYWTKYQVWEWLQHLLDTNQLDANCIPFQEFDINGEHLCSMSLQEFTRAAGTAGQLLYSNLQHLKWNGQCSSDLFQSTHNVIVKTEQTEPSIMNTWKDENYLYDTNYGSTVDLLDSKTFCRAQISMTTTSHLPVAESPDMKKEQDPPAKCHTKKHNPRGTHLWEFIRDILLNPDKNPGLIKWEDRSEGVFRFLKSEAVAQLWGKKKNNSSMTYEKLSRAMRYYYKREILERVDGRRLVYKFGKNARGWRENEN
# Summary of the method: as §1
# [7] = target: SPI1 (Homo sapiens, UniProt P17947 1-270); settings: protein: recombinant; tags: N-terminal GST; dsDNA, one strand shown
# Summary of the method: as §1
# [8] = target: SPIB (Homo sapiens, UniProt Q01892 1-262); settings: protein: recombinant; tags: N-terminal GST; dsDNA, one strand shown
# Summary of the method: as §1
# [9] = target: T6, ELK3 (Homo sapiens, UniProt P41970 1-407); settings: protein: recombinant; tags: N-terminal GST; dsDNA, one strand shown
# T6 sequence: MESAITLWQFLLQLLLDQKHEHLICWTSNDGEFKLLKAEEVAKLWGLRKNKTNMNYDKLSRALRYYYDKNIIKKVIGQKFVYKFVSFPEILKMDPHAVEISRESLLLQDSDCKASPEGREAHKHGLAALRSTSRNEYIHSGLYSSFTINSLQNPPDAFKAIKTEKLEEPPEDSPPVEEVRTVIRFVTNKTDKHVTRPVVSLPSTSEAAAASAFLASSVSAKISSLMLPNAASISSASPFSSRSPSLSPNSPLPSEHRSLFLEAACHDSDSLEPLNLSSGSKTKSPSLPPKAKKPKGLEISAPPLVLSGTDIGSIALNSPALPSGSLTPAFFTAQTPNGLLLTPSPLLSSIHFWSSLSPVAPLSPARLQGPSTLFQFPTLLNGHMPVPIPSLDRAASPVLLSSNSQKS
# Summary of the method: as §1
# [10] = target: T7, FEV (Homo sapiens, UniProt Q99581 1-238); settings: protein: recombinant; tags: N-terminal GST; dsDNA, one strand shown
# T7 sequence: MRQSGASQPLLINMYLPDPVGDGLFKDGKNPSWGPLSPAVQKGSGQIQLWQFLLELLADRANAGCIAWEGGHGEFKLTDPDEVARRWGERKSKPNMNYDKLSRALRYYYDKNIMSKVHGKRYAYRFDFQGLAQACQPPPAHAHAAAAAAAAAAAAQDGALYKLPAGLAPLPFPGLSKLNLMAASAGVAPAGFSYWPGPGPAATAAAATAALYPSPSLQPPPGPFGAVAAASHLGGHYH
# Summary of the method: as §1
# [11] = target: ETV5 (Homo sapiens, UniProt P41161 1-510); settings: protein: recombinant; tags: N-terminal GST; dsDNA, one strand shown
# Summary of the method: as §1
# [12] = target: HSF1 (Homo sapiens, UniProt Q00613 1-529); settings: protein: recombinant; tags: N-terminal GST; chain copies: 3; dsDNA, one strand shown
# Summary of the method: as §1
# [13] = target: T8, SPIC (Homo sapiens, UniProt Q8N5J4 1-248); settings: protein: recombinant; tags: N-terminal GST; dsDNA, one strand shown
# T8 sequence: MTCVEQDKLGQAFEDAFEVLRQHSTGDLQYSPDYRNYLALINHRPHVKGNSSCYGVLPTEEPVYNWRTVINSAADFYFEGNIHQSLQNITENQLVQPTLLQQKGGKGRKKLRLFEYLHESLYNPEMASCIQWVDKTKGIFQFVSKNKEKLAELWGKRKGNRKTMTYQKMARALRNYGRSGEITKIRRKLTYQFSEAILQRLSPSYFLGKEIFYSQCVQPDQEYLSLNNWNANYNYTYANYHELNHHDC
# Summary of the method: as §1
# [14] = target: ELF4 (Homo sapiens, UniProt Q99607 1-663); settings: protein: recombinant; tags: N-terminal GST; dsDNA, one strand shown
# Summary of the method: as §1
# [15] = target: T9, ELK4 (Homo sapiens, UniProt P28324-2 1-405); settings: protein: recombinant; tags: N-terminal GST; dsDNA, one strand shown
# T9 sequence: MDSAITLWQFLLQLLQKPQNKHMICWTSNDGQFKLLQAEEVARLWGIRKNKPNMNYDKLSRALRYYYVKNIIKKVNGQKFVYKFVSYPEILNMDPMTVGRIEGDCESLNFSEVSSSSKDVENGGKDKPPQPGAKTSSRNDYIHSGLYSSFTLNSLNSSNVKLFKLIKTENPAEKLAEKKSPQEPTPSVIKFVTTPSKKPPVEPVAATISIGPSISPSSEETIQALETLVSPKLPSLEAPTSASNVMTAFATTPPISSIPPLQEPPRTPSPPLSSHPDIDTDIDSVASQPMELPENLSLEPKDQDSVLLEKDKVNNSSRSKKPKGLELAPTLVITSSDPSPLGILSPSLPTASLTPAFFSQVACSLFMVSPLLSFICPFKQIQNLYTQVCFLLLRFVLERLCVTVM
# Summary of the method: as §1
# [16] = target: T10, ETV2 (Homo sapiens, UniProt O00321 1-342); settings: protein: recombinant; tags: N-terminal GST; dsDNA, one strand shown
# T10 sequence: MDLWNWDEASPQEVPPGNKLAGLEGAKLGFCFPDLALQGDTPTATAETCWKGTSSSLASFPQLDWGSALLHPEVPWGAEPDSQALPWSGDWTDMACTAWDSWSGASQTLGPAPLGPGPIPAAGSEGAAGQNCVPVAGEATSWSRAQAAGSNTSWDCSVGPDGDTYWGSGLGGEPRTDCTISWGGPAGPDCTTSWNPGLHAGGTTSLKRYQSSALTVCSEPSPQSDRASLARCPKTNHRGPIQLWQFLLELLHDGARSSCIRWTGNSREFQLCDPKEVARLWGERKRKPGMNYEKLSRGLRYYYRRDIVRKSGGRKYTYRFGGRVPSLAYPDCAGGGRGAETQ
# Summary of the method: as §1
# [17] = target: T11, ELF3 (Homo sapiens, UniProt P78545 1-371); settings: protein: recombinant; tags: N-terminal GST; dsDNA, one strand shown
# T11 sequence: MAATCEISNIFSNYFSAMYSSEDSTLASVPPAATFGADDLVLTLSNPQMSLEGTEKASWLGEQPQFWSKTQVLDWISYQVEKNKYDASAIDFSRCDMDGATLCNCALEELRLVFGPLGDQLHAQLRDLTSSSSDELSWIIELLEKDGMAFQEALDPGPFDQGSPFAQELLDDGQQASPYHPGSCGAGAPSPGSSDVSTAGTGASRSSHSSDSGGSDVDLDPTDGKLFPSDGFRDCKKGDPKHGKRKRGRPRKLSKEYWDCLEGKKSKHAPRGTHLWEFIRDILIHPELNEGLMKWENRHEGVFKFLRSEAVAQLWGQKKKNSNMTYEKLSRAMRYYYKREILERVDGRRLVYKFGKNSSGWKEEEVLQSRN
# Summary of the method: as §1
# [18] = target: CRX (Homo sapiens, UniProt O43186 1-299); settings: protein: recombinant; tags: N-terminal GST; dsDNA, one strand shown
# Summary of the method: as §1
# [19] = target: ETV1 (Homo sapiens, UniProt P50549 1-477); settings: protein: recombinant; tags: N-terminal GST; dsDNA, one strand shown
# Summary of the method: as §1
# Chain of ELF1 (P32519 whole entry): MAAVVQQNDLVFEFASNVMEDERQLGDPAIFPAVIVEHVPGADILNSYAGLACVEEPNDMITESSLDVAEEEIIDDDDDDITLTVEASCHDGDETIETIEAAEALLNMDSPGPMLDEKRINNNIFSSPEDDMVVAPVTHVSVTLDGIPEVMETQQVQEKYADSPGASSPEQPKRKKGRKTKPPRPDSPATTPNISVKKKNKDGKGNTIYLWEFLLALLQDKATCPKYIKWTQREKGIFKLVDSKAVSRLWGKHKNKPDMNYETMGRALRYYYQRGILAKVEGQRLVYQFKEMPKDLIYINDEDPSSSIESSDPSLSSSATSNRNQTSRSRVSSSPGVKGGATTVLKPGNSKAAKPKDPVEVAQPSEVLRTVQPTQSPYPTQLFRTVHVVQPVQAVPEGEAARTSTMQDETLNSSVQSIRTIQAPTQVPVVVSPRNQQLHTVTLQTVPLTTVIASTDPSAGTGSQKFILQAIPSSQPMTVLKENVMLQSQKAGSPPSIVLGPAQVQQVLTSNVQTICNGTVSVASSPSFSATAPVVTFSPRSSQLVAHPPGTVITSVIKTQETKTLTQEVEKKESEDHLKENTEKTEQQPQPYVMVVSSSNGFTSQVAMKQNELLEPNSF
# Chain of CRX (O43186 whole entry): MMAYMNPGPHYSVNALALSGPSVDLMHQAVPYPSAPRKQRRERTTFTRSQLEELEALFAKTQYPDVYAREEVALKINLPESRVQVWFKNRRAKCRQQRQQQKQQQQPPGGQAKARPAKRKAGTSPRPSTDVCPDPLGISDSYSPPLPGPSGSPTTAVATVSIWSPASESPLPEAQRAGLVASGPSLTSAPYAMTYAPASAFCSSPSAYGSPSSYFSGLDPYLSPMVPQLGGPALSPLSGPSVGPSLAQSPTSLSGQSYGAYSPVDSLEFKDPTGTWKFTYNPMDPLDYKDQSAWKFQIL
# Chain of HSF1 (Q00613 whole entry): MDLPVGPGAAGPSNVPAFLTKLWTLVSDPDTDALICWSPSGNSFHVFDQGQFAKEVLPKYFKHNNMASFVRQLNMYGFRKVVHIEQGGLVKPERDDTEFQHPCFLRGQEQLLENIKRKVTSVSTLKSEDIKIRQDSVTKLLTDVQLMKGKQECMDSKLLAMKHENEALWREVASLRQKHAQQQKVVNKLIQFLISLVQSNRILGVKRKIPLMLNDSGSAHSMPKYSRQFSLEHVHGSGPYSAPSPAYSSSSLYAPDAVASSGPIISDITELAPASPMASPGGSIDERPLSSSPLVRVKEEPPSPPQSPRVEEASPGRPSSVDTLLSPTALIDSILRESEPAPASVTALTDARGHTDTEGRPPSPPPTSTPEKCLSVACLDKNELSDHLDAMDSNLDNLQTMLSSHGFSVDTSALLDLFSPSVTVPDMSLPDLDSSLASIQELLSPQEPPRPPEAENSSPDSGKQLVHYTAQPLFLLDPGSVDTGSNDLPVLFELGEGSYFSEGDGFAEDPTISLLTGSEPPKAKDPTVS
# Chain of ETV5 (P41161 whole entry): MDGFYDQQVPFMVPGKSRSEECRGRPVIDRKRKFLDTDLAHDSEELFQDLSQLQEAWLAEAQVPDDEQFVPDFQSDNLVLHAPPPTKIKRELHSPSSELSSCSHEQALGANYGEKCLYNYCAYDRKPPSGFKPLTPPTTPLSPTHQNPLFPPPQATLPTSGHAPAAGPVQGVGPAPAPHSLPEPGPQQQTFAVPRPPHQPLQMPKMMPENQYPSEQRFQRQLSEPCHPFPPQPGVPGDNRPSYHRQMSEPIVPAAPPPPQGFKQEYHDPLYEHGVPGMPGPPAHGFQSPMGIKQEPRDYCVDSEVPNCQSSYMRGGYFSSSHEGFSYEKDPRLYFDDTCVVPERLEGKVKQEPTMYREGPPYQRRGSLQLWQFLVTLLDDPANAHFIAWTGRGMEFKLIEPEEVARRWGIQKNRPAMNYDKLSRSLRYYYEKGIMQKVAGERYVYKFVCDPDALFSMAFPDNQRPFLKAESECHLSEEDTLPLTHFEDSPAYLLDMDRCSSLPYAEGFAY
# Chain of SPIB (Q01892 whole entry): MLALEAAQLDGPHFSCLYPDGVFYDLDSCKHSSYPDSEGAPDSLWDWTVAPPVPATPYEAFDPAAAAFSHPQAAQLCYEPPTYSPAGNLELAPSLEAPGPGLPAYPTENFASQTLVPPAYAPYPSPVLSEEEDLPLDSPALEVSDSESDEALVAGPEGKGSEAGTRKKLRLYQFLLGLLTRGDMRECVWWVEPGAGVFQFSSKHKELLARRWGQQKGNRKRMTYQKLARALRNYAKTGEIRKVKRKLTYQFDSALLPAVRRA
# Chain of ETV1 (P50549 whole entry): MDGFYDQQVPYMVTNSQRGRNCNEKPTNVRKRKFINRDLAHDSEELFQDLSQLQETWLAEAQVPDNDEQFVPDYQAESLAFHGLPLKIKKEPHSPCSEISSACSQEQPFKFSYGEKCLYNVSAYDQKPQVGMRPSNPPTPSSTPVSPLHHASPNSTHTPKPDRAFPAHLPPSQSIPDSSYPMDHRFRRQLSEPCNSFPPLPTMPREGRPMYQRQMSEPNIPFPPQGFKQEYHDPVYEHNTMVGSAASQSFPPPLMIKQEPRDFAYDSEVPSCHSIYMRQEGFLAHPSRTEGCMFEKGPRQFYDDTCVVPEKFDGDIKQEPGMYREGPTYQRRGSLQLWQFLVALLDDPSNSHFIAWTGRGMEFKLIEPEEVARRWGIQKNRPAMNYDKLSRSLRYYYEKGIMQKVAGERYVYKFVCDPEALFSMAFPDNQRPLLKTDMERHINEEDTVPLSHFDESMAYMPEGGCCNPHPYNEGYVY
# Chain of ELF4 (Q99607 whole entry): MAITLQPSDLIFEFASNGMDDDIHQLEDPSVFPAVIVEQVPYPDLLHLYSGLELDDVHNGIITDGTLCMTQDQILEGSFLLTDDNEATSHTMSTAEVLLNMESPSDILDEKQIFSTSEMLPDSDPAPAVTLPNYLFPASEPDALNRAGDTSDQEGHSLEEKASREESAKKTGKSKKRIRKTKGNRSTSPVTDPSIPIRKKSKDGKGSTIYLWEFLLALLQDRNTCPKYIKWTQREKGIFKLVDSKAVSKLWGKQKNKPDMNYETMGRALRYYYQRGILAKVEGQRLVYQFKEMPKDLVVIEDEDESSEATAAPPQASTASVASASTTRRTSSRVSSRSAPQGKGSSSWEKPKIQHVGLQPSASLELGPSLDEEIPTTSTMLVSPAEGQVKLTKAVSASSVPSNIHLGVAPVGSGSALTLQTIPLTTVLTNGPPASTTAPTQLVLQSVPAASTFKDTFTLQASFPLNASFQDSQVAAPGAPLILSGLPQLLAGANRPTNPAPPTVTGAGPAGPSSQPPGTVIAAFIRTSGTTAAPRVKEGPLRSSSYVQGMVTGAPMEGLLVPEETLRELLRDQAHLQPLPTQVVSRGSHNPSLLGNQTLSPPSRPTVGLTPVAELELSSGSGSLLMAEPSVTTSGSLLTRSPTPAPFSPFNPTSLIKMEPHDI
sequence,measurement,setting,value
AGCACT,binding signal,[1],"1.38 fold enrichment (6-mer frequency, TF over GST control)"
same,binding signal,[2],"1.52 fold enrichment (6-mer frequency, TF over GST control)"
same,binding signal,[3],"1.41 fold enrichment (6-mer frequency, TF over GST control)"
same,binding signal,[4],"1.48 fold enrichment (6-mer frequency, TF over GST control)"
same,binding signal,[5],"1.4 fold enrichment (6-mer frequency, TF over GST control)"
same,binding signal,[6],"1.36 fold enrichment (6-mer frequency, TF over GST control)"
same,binding signal,[7],"1.4 fold enrichment (6-mer frequency, TF over GST control)"
same,binding signal,[8],"1.44 fold enrichment (6-mer frequency, TF over GST control)"
same,binding signal,[9],"1.62 fold enrichment (6-mer frequency, TF over GST control)"
same,binding signal,[10],"1.51 fold enrichment (6-mer frequency, TF over GST control)"
same,binding signal,[11],"1.37 fold enrichment (6-mer frequency, TF over GST control)"
same,binding signal,[12],"1.19 fold enrichment (6-mer frequency, TF over GST control)"
same,binding signal,[13],"1.32 fold enrichment (6-mer frequency, TF over GST control)"
same,binding signal,[14],"1.44 fold enrichment (6-mer frequency, TF over GST control)"
same,binding signal,[15],"1.31 fold enrichment (6-mer frequency, TF over GST control)"
same,binding signal,[16],"1.46 fold enrichment (6-mer frequency, TF over GST control)"
same,binding signal,[17],"1.26 fold enrichment (6-mer frequency, TF over GST control)"
same,binding signal,[18],"1.18 fold enrichment (6-mer frequency, TF over GST control)"
same,binding signal,[19],"1.36 fold enrichment (6-mer frequency, TF over GST control)"
